In PubChem BioAssay (NCI):
Compounds without any hit were thinned out: in the full panel of roughly 79,000, 15% have a hit. A number with no mark means an inactive call. Active and inactive are the calls of the source. No stated cut-off is given here; in the data, active means growth inhibition above about 70%; inactive means the rest.

assay: NCI Yeast Anticancer Drug Screen. Data for the mlh1 rad18 strain (AID 175); conditions: S. cerevisiae mlh1 rad18 strain growth inhibition; at 50.0 µM; hits give high values
Protocol: Growth inhibition of yeast strains with defined genetic alterations is measured as a screen for potential anti-cancer activity. Selected strains with alterations in DNA damage repair or cell cycle control were exposed to compounds and growth inhibition was measured relative to vehicle treated controls. The strain used in this assay is mlh1 rad18

Structure (SMILES) | growth inhibition
Cc1cc(Oc2cnc(=O)[nH]c2)cs1 | 10.9%
COC(=O)N/N=C/c1ccc(NC(C)=O)cc1 | -5%
Cc1cc(C)c(C2CNCc3cc4c(cc32)CNCC4c2c(C)cc(C)cc2C)c(C)c1 (stereo not given) | -131%
O=C(NCP(=O)(c1ccccc1)c1ccccc1)OCc1ccccc1 | 6.6%
CCCCCCCCCCCCOC(=O)CSC#N | -14.1%
CC(C)(O)c1ccccc1[S+]1OC(C)(C)c2ccccc21 (stereo not given) | 35.8%
CC1(C(=O)O)C2CCC(C2)C1C(=O)O (stereo not given) | 3.35%
O=c1oc2nc(-c3ccccc3)[nH]c(=O)c2c2c1CCCC2 | 19.9%
OC12CC/C(=N/OCc3ccccc3)CC1c1ccccc12 (stereo not given) | 0.45%
Nc1ccc(Cl)c(Cl)c1Cl | 35.7%
CN(Cc1ccc(Cl)cc1)C(=O)NCCCCCCNC(=O)N(C)Cc1ccc(Cl)cc1 | 96.8% (active)
COc1cc(-c2cc(=O)c3c(OC)c(OC)c(OC)cc3o2)c(OC)c(OC)c1OC | -36.8%
Cc1c(-c2ccccc2)c(=O)oc2ccc(Cl)cc12 | -15.2%
O=N/C(=C(\c1ccccc1)N1CCOCC1)c1ccccc1 | 6.45%
COC(=O)C1(CCCCCBr)CCCCCCCCCCC1=O (stereo not given) | -34.5%
COc1ccc(/C=N/N2CN(C(CC(N)=O)C(=O)O)P(Nc3ncccn3)N=C2N)cc1OC (stereo not given) | 8.35%
CCCCC(CCCC)NCC(C)OC(=O)c1ccc(N)cc1 (stereo not given) | 16.3%
COc1ccccc1N1C(=O)C2c3[nH]c4ccccc4c3C3CCC(C(C)(C)C)CC3C2C1=O (stereo not given) | 5.5%
Cc1ccc(S(=O)(=O)N/N=C/c2ccccc2)cc1 | 7.35%
N#CCCC(=O)c1ccc[nH]1 | 8.4%

Structure (SMILES) | growth inhibition
Nc1ccc(Br)cc1C(=O)O | -3.3%
OCC1CCN(CCOCc2ccccc2)C1 (stereo not given) | 7.6%
O=C(O)C1=CC(c2ccccc2O)=NCCN1 | 3.6%
COc1cc2c(cc1OC)C[N+]1(C)CCc3cc(OC)c(OC)cc3C1C2 (stereo not given) | -5.55%
CCOC(=O)/C=C(\CC(=O)OCC)Nc1ccc(OC)cc1 | -15.9%
NC(=O)c1ncn(C2CCC(CP(=O)(O)O)C2)c1N (stereo not given) | 5.8%
CCc1cc(CN2CCN(CCO)CC2)c(O)c(CN2CCN(CCO)CC2)c1 | 9.35%
O=C(NCCCl)NCc1ccco1 | -0.9%
O=C(c1ccc(F)cc1)c1c[nH]c(=O)[nH]c1=O | -33.2%
O=C(NC1CCCCC1)OCc1c(COC(=O)NC2CCCCC2)c2cccn2c2c1cnn2-c1ccccc1 | 19.1%
COc1ccc(C(=O)NC(=S)Nc2cccc([N+](=O)[O-])c2)cc1 | 27.7%
COc1ccc(-c2c([O-])oc(-c3ccccc3)[n+]2C)cc1 | -4.1%
CCc1ccc(N=Nc2c(F)c(F)c(NC(C)=O)c(F)c2F)cc1 | -13.4%
O=C1CSC(c2ccc([N+](=O)[O-])cc2)N1c1nncs1 (stereo not given) | 0.55%
CC(=O)CC(SCCSCCSC(CC(C)=O)c1ccccc1)c1ccccc1 (stereo not given) | 14.7%
CCCCC(C)C(=O)CC(SCC)c1ccc(Cl)c(Cl)c1 (stereo not given) | -0.95%
C[n+]1c(/C=C/c2ccc3c(c2)OCO3)ccc2ccccc21 | 14.2%
O=C1NC(=O)C(=Cc2cc3c(cc2Br)OCO3)C(=O)N1 | 25.9%
Cc1ccc(S(=O)(=O)Oc2ccc(N(CC(=O)O)S(=O)(=O)c3ccc(C)cc3)cc2)cc1 | 17.5%
CCCCCCCCCCCCCCCCOc1ccc(N)cc1 | 1.1%
